Our source for the binding signal values is publication PMC11006913.

Positions count from the first letter of the chain named.

Common to all, as to assay: PBM; 200 nM protein, PBS
Common to all, as to conditions: dsDNA, one strand shown

Experiment [1] concerns the target T1, VENTX (Homo sapiens, UniProt O95231 78-163, R121Q).
T1 sequence: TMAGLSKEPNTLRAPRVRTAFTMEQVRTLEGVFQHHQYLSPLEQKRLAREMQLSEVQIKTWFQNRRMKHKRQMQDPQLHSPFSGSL

Experiment [2] has as its target T2, VENTX (Homo sapiens, UniProt O95231 78-163).
T2 sequence: T1 sequence with Q44R

The target in experiment [3] is HOXA7 (Homo sapiens, UniProt P31268 116-202).
Chain of HOXA7 (Homo sapiens, UniProt P31268 116-202) (P31268 116-202): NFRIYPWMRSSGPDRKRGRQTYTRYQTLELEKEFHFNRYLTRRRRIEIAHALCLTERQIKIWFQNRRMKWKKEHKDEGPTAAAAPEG
Experiment [4] deals with T3, VENTX (Homo sapiens, UniProt O95231 78-163, Y115F).
T3 sequence: T1 sequence with Y38F, Q44R

In experiment [5] the target is HOXB6 (Homo sapiens, UniProt P17509 132-218, K202E).
Chain of HOXB6 (Homo sapiens, UniProt P17509 132-218, K202E) (P17509 132-218 K202E): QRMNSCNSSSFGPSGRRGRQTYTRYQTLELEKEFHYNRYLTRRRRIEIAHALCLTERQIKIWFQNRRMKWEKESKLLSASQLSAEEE
Experiment [6] concerns the target HOXA2 (Homo sapiens, UniProt O43364 129-215, R185K).
Experiment [7] deals with VAX1 (Homo sapiens, UniProt Q5SQQ9 86-172).
Chain of VAX1 (Homo sapiens, UniProt Q5SQQ9 86-172) (Q5SQQ9 86-172): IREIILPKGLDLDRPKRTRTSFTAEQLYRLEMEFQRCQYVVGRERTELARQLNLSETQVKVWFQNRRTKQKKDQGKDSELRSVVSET
Experiment [8] addresses VAX1 (Homo sapiens, UniProt Q5SQQ9 86-172, T142I).
The target in experiment [9] is HOXA7 (Homo sapiens, UniProt P31268 116-202, W177C).
Chain of HOXA7 (Homo sapiens, UniProt P31268 116-202, W177C) (P31268 116-202 W177C): as the sequence (P31268 116-202) above, with W62C counted along it
Experiment [10] has as its target VAX1 (Homo sapiens, UniProt Q5SQQ9 86-172, K157R).
For experiment [11], the target named is HOXB6 (Homo sapiens, UniProt P17509 132-218).
Chain of HOXB6 (Homo sapiens, UniProt P17509 132-218) (P17509 132-218): as the sequence (P17509 132-218 K202E) above, with E71K counted along it
Experiment [12] concerns the target T4, PAX4 (Homo sapiens, UniProt O43316 9-242, R200K).
T4 sequence: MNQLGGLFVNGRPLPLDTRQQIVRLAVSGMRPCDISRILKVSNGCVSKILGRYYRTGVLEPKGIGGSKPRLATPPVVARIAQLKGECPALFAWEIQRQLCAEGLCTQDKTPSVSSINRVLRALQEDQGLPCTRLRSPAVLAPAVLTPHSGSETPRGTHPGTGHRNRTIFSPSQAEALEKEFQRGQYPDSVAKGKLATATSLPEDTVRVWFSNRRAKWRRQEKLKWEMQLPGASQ

The target of experiment [13] is T5, PAX4 (Homo sapiens, UniProt O43316 9-242).
T5 sequence: T4 sequence with K192R

Experiment [14] deals with T6, NKX2-6 (Homo sapiens, UniProt A6NCS4 118-204, R150C).
T6 sequence: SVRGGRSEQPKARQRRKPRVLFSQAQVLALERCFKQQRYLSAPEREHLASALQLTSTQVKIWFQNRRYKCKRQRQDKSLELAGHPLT

Experiment [15] deals with T7, PAX4 (Homo sapiens, UniProt O43316 9-242, R200Q).
T7 sequence: T4 sequence with K192Q

Experiment [16] concerns the target T8, PAX4 (Homo sapiens, UniProt O43316 9-242, F177V).
T8 sequence: T4 sequence with F169V, K192R

In experiment [17] the target is T9, PAX4 (Homo sapiens, UniProt O43316 9-242, F177Y).
T9 sequence: T4 sequence with F169Y, K192R

The target of experiment [18] is T10, PAX4 (Homo sapiens, UniProt O43316 9-242, R227W).
T10 sequence: T4 sequence with K192R, R219W

Experiment [19] addresses PRRX1 (Homo sapiens, UniProt P54821 80-166, F113S).
Experiment [20] deals with PRRX1 (Homo sapiens, UniProt P54821 80-166).
Chain of PRRX1 (Homo sapiens, UniProt P54821 80-166) (P54821 80-166): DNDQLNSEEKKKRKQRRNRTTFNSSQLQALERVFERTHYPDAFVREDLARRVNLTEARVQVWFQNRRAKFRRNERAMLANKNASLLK
Experiment [21] concerns the target ALX4 (Homo sapiens, UniProt Q9H161 200-286).
Experiment [22] has as its target ALX4 (Homo sapiens, UniProt Q9H161 200-286, Q225E).
In experiment [23] the target is MSX2 (Homo sapiens, UniProt P35548 130-214, R199I).
Chain of MSX2 (Homo sapiens, UniProt P35548 130-214, R199I) (P35548 130-214 R199I): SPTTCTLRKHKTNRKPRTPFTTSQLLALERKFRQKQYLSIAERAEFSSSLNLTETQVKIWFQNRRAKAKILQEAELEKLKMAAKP
For experiment [24], the target named is MSX2 (Homo sapiens, UniProt P35548 130-214).
Chain of MSX2 (Homo sapiens, UniProt P35548 130-214) (P35548 130-214): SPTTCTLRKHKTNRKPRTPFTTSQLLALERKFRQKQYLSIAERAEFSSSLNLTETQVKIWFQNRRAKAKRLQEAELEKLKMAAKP
The target of experiment [25] is MSX2 (Homo sapiens, UniProt P35548 130-214, F161Y).
Chain of MSX2 (Homo sapiens, UniProt P35548 130-214, F161Y) (P35548 130-214 F161Y): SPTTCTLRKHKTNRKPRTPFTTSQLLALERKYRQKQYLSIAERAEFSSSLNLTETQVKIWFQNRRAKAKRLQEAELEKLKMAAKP

Chain of ALX4 (Homo sapiens, UniProt Q9H161 200-286) (Q9H161 200-286): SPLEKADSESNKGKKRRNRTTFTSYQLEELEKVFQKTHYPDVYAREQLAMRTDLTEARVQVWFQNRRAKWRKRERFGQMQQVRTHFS
Chain of ALX4 (Homo sapiens, UniProt Q9H161 200-286, Q225E) (Q9H161 200-286 Q225E): as the sequence (Q9H161 200-286) above, with Q26E counted along it
Chain of HOXA2 (O43364 129-215 R185K): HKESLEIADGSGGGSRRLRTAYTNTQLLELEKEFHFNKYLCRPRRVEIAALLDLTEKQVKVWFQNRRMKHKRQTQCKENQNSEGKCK
Chain of VAX1 (Homo sapiens, UniProt Q5SQQ9 86-172, T142I) (Q5SQQ9 86-172 T142I): as the sequence (Q5SQQ9 86-172) above, with T57I counted along it
Chain of PRRX1 (Homo sapiens, UniProt P54821 80-166, F113S) (P54821 80-166 F113S): as the sequence (P54821 80-166) above, with F34S counted along it
Chain of VAX1 (Homo sapiens, UniProt Q5SQQ9 86-172, K157R) (Q5SQQ9 86-172 K157R): as the sequence (Q5SQQ9 86-172) above, with K72R counted along it

As to GCCCATTA, the binding signal was 12.1 upbm affinity estimate (log intensity, higher = more binding, comparable within an allelic series) in experiment [1]; 13 upbm affinity estimate (log intensity, higher = more binding, comparable within an allelic series) in experiment [2]; 11.3 upbm affinity estimate (log intensity, higher = more binding, comparable within an allelic series) in [3]; 11.8 upbm affinity estimate (log intensity, higher = more binding, comparable within an allelic series) in [4]; 9.82 upbm affinity estimate (log intensity, higher = more binding, comparable within an allelic series) in experiment [5]; 13.1 upbm affinity estimate (log intensity, higher = more binding, comparable within an allelic series) in [6]. For the same sequence, the binding signal was 12.8 upbm affinity estimate (log intensity, higher = more binding, comparable within an allelic series) in experiment [7]; 12.2 upbm affinity estimate (log intensity, higher = more binding, comparable within an allelic series) in experiment [8]; 8.75 upbm affinity estimate (log intensity, higher = more binding, comparable within an allelic series) in [9]; 12.5 upbm affinity estimate (log intensity, higher = more binding, comparable within an allelic series) in experiment [10]; 11.8 upbm affinity estimate (log intensity, higher = more binding, comparable within an allelic series) in experiment [11].

On to GTTAATAA, for which the binding signal was 10.8 upbm affinity estimate (log intensity, higher = more binding, comparable within an allelic series) in experiment [1]; 11.2 upbm affinity estimate (log intensity, higher = more binding, comparable within an allelic series) in experiment [2]; 10.6 upbm affinity estimate (log intensity, higher = more binding, comparable within an allelic series) in experiment [4].

Turning to CGGCCCCA, the binding signal in experiment [1] was 8.18 upbm affinity estimate (log intensity, higher = more binding, comparable within an allelic series); in experiment [2], 8.34 upbm affinity estimate (log intensity, higher = more binding, comparable within an allelic series); in experiment [12] it was 9.24 upbm affinity estimate (log intensity, higher = more binding, comparable within an allelic series); in [4], 8.08 upbm affinity estimate (log intensity, higher = more binding, comparable within an allelic series); in [13], 9.19 upbm affinity estimate (log intensity, higher = more binding, comparable within an allelic series); in experiment [14], 9.36 upbm affinity estimate (log intensity, higher = more binding, comparable within an allelic series). Further, the binding signal in [15] was 9.28 upbm affinity estimate (log intensity, higher = more binding, comparable within an allelic series); in experiment [16], 9.21 upbm affinity estimate (log intensity, higher = more binding, comparable within an allelic series); in experiment [17], 9.24 upbm affinity estimate (log intensity, higher = more binding, comparable within an allelic series); in experiment [18], 9.25 upbm affinity estimate (log intensity, higher = more binding, comparable within an allelic series).

With TACATATA, the binding signal in experiment [1] is 9.51 upbm affinity estimate (log intensity, higher = more binding, comparable within an allelic series); in experiment [2], 9.59 upbm affinity estimate (log intensity, higher = more binding, comparable within an allelic series); in experiment [4], 9.49 upbm affinity estimate (log intensity, higher = more binding, comparable within an allelic series).

Consider CCGAGTCC, for which the binding signal was 8.15 upbm affinity estimate (log intensity, higher = more binding, comparable within an allelic series) in [1]; 8.13 upbm affinity estimate (log intensity, higher = more binding, comparable within an allelic series) in experiment [2]; 9.18 upbm affinity estimate (log intensity, higher = more binding, comparable within an allelic series) in [19]; 8.08 upbm affinity estimate (log intensity, higher = more binding, comparable within an allelic series) in [4]; 9.67 upbm affinity estimate (log intensity, higher = more binding, comparable within an allelic series) in [20].

As for GAAGCCGC, the binding signal was 8.12 upbm affinity estimate (log intensity, higher = more binding, comparable within an allelic series) in [1]; 8.07 upbm affinity estimate (log intensity, higher = more binding, comparable within an allelic series) in experiment [2]; 8.19 upbm affinity estimate (log intensity, higher = more binding, comparable within an allelic series) in experiment [21]; 9.31 upbm affinity estimate (log intensity, higher = more binding, comparable within an allelic series) in [12]; 8.31 upbm affinity estimate (log intensity, higher = more binding, comparable within an allelic series) in experiment [4]; 9.25 upbm affinity estimate (log intensity, higher = more binding, comparable within an allelic series) in experiment [13]. Moreover, the binding signal in [22] was 8.07 upbm affinity estimate (log intensity, higher = more binding, comparable within an allelic series); in [23] it was 9.54 upbm affinity estimate (log intensity, higher = more binding, comparable within an allelic series); in [15], 9.31 upbm affinity estimate (log intensity, higher = more binding, comparable within an allelic series); in [16], 9.32 upbm affinity estimate (log intensity, higher = more binding, comparable within an allelic series); in experiment [24], 9.58 upbm affinity estimate (log intensity, higher = more binding, comparable within an allelic series); in [17], 9.18 upbm affinity estimate (log intensity, higher = more binding, comparable within an allelic series). In addition, the binding signal in [25] is 9.63 upbm affinity estimate (log intensity, higher = more binding, comparable within an allelic series); in experiment [18] it was 9.34 upbm affinity estimate (log intensity, higher = more binding, comparable within an allelic series).

Turning to AAATTCGT, the binding signal in experiment [1] was 9.56 upbm affinity estimate (log intensity, higher = more binding, comparable within an allelic series); in experiment [2] it was 9.96 upbm affinity estimate (log intensity, higher = more binding, comparable within an allelic series); in [4], 9.72 upbm affinity estimate (log intensity, higher = more binding, comparable within an allelic series).

Regarding CGTCGACG, the binding signal is 7.98 upbm affinity estimate (log intensity, higher = more binding, comparable within an allelic series) in experiment [1]; 7.91 upbm affinity estimate (log intensity, higher = more binding, comparable within an allelic series) in [2]; 7.89 upbm affinity estimate (log intensity, higher = more binding, comparable within an allelic series) in [21]; 8.1 upbm affinity estimate (log intensity, higher = more binding, comparable within an allelic series) in experiment [4]; 7.93 upbm affinity estimate (log intensity, higher = more binding, comparable within an allelic series) in [22].

Take AATCCATT: the binding signal in [1] was 10.1 upbm affinity estimate (log intensity, higher = more binding, comparable within an allelic series); in experiment [2], 10.5 upbm affinity estimate (log intensity, higher = more binding, comparable within an allelic series); in [4], 9.94 upbm affinity estimate (log intensity, higher = more binding, comparable within an allelic series).
